CYP2C19 act: increases human CYP2C19 enzyme activity; P33261; recombinant CYP2C19, luciferin-H EGE luminescence; hits give high values; 0 = fully inhibited enzyme, 1 = untreated enzyme; activation factor at 5 µM; AID 1025; 96,000 tested, under 10 active;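 active = activation factor of at least 2 at 5 µM in the primary screen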
CYP2C9 inh: blocks human cytochrome P450 2C9; inhibition, % at 5 µM; P11712; AID 777; CYP2C9 Supersomes, luciferin-H conversion, luminescence; hit rate 20% among 96,000;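 active = blocking of liver enzyme CYP2C9 beyond about 50% at 5 µM, limit read from the data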
Target sequence (P11712 whole entry, looked up): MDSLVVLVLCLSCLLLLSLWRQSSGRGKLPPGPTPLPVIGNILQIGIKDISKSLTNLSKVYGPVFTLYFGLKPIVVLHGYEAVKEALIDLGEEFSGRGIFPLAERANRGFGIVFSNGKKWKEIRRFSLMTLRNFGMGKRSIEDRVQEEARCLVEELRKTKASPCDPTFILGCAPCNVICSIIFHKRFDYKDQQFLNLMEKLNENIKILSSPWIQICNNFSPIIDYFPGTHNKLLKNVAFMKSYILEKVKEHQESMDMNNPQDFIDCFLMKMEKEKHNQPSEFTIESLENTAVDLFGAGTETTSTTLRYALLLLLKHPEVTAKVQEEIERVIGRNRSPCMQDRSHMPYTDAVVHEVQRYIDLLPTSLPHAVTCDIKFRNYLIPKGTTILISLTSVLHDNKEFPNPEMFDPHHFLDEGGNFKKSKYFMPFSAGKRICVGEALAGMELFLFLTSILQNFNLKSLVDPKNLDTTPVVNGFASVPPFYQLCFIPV
CYP2C9 act: increases human cytochrome P450 2C9 activity; P11712; AID 1024; activation factor at 5 µM; recombinant CYP2C9, luciferin-H conversion, luminescence; hits give high values; factor 1 = untreated enzyme, 0 = blocked; hit rate 1.4% among 96,000;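 active = activation factor of 2 or more for CYP2C9 at a 5 µM dose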
EphB4 ephrin blk: EphB4-ephrin-B2 interaction antagonism; AID 720; EphB4 LBD / TNYL-RAW-Alexa532 peptide, fluorescence polarization; hit rate 0.15% among 97,000; inhibition, % at 7 µM; P54760;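 active = inhibition above the screen-wide mean inhibition plus 3 SD, cut at about 15% in these data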
CYP2C19 inhib: inhibitors of human CYP2C19; AID 778; inhibition, % at 5 µM; CYP2C19 Supersomes, luciferin-H EGE luminescence, 30 min; hit rate 21% among 96,000;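 active = CYP2C19 inhibition above a set limit at 5 µM in the primary screen, cut at about 50% in these data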
Numbers stand for hits; – = inactive; · = not tested or not shown. Hits are enriched below; roughly 27% of the tested compounds scored in any of these assays.

SMILES | CYP2C19 act | CYP2C9 inh | CYP2C9 act | EphB4 ephrin blk | CYP2C19 inhib
COc1ccccc1C(=O)Nc1nnc(-c2ccc3c(c2)CCCC3)o1 | – | – | 2.1 | – | 75.1
COc1cccc(C(=O)NC(=S)Nc2ccc3c4c(cccc24)CC3)c1 | – | – | 2 | – | –
CC1(C)Oc2ccc(NC(=O)C3COc4ccccc4O3)cc2O1 (configuration not stated) | – | 76 | – | – | 93
O=C(COc1ccccc1)N1CCNC1=O | – | – | – | – | –
O=C(COC(=O)Cc1ccc(Br)cc1)NC12CC3CC(CC(C3)C1)C2 | – | – | – | – | –
CC(O)(CS(=O)(=O)Cc1ccccc1Cl)C(=O)Nc1cccc(C(F)(F)F)c1 (configuration not stated) | – | – | – | – | 54.3
COc1ccc(-c2nc(CN3CCC(C(=O)N4CCc5ccccc54)CC3)c(C)o2)cc1OC | – | – | – | – | –
COc1ccc(OCCn2c(C)c(/C=N/n3cnnc3)c3ccccc32)cc1 | – | 74.9 | – | – | 75.6
COC(=O)c1ccc(N2C(=O)CC(N3CCOCC3)C2=O)cc1 (configuration not stated) | – | – | – | – | –
O=C1NC(c2cccs2)Nc2sc3c(c21)CCCC3 (configuration not stated) | – | 60.2 | – | – | –
CCOC(=O)Cc1nnc(NC(=O)C(CC)Sc2nc(C)cc(C)n2)s1 (configuration not stated) | – | – | – | – | –
O=C(Cn1c(=O)sc2ccccc21)OC(CCl)CCl | · | · | · | – | ·
COc1ccc(S(=O)(=O)n2nc(OC(=O)c3ccccc3)cc2N)cc1 | – | – | – | – | –
CCn1c(COc2cccc(C)c2)nnc1SCC(=O)CC(=O)Nc1ccccc1OC | – | – | 3.1 | – | –
CCSc1nc2ccccc2n1CC(=O)N1CCCCC1 | – | – | – | – | –
Cc1noc(NS(=O)(=O)c2ccc(N/C=C/C(=O)c3cccnc3)cc2)c1C | – | – | – | · | –
Cc1nn(-c2ccccc2)c(C)c1C(=O)OCC(=O)N1CC(=O)Nc2ccccc21 | – | – | – | – | –
CCOc1ccc(-n2c(SCC(=O)NCc3ccco3)nc3c(c2=O)SCC3)cc1 | – | 62.3 | – | · | –
Cc1csc(NC(=O)c2ccc(S(=O)(=O)N(C)c3ccccc3)cc2)n1 | – | – | – | – | –
CC1=C(C(=O)OC(C)C)C(c2ccc(Br)s2)NC(=O)N1 (configuration not stated) | – | – | – | – | 82
CN(CCC#N)C(=O)c1ccc(CNS(=O)(=O)c2ccc(F)cc2)cc1 | – | – | – | – | –
COc1ccc2c(COC(=O)c3n[nH]c4ccccc34)cc(=O)oc2c1 | – | 56 | – | – | –
COc1ccc2c(c1)C(C)=CC(C)(C)N2C(=O)CSc1nnc(-c2ccc(C)cc2)o1 | – | 65.1 | – | – | 65.8
O=C(NCCN1CCCC1)C1COc2ccccc2O1 (configuration not stated) | – | – | – | – | –
C(=N\Nc1nc2ccccc2[nH]1)/c1cccs1 | – | – | – | – | –
SMILES | CYP2C19 act | CYP2C9 inh | CYP2C9 act | EphB4 ephrin blk | CYP2C19 inhib
CC(C)C(=O)N1CCN(c2ccccc2NC(=O)Cc2ccc(Cl)cc2)CC1 | – | – | – | – | –
O=c1[nH]c2ccccc2nc1Cc1ccccc1 | – | – | – | – | 55.5
COc1ccc(CCNS(=O)(=O)c2cn(C)c(=O)n(C)c2=O)cc1 | – | – | – | – | –
Cc1ccc(-n2c3c(c(=O)[nH]c2=O)C(NS(=O)(=O)c2ccc(C)cc2)(C(F)(F)F)C(=O)N3)cc1 (configuration not stated) | – | – | – | – | –
CN(C)CCCCCCCCCCC(=O)/C=N/O | · | · | · | – | ·
Cc1cccc(NC(=O)CN(C)S(=O)(=O)c2ccccc2)n1 | – | – | – | – | –
COc1ccc(NC(=O)c2ccc(S(=O)(=O)N3CCOCC3)cc2)c(OC)c1 | – | – | 2.6 | – | –
Cc1ccccc1Cn1ccc(NC(=O)c2cnn3c2NC(c2ccccc2)CC3C(F)(F)F)n1 (configuration not stated) | – | 96.0 | – | – | 67.3
CCS(=O)(=O)NCCCCc1ccccc1 | – | – | – | – | 60.2
COc1ccc(Cl)cc1C(=O)NNC(=S)NC(=O)c1cc(-c2ccccc2)nc2ccccc12 | – | – | – | – | –
COCCn1c(SCc2ccc(C(=O)OC)o2)nc2ccccc2c1=O | – | 91.5 | – | – | 97.5
COc1ccc(C(c2nnnn2CC2CCCO2)N2CCC(C(N)=O)CC2)cc1 (configuration not stated) | · | · | · | – | ·
Cc1ccc(CC(NC(=O)c2ccccc2)C(=O)NCC(=O)O)cc1 (configuration not stated) | – | – | – | – | –
Cc1ccc(-c2nnc(SCC(=O)OC(C)C)n2N)cc1 | – | – | – | – | –
Cc1ccc(/C=N/NC(=O)c2cc(C)oc2C)o1 | – | – | – | – | –
O=C(NCCNS(=O)(=O)c1ccccc1Cl)c1cc(OCC(F)(F)F)ccc1OCC(F)(F)F | – | – | – | – | –
COc1ccc(Cn2c(/C=C/c3ccccc3)nc3ccccc32)cc1 | – | 91 | – | – | –
COc1ccc2oc(=N)c(-c3nnc4n3CCCCC4)cc2c1 | – | – | – | – | –
CCCCN(C)/C=N/c1c(C#N)cnn1-c1ccc(C)cc1 | – | 59.8 | – | – | –
Cn1c(SCC(=O)N2CCOCC2)nnc1-c1ccc(Cl)cc1Cl | – | – | – | – | –
CCC1Oc2ccc(C)cc2N(CC(=O)N(Cc2cccnc2)Cc2cccc(F)c2)C1=O (configuration not stated) | · | · | · | – | ·
O=C(Cn1c(=O)oc2ccccc21)c1ccccc1 | – | – | – | – | 93
C=CCN(c1ccc(C(=O)N2CCN(c3ccc(F)cc3)CC2)cc1)S(C)(=O)=O | – | 55 | – | – | –
CC1(C)C(=O)Nc2ccccc2N1C(=O)COC(=O)c1ccc(Cl)c(S(=O)(=O)NCc2ccccc2)c1 | – | 93 | – | – | –
COc1cccc(-c2nn3c(-c4ccccn4)nnc3s2)c1 | – | – | – | – | 52
O=C(Nc1cccc(Br)c1)c1cc2ccccc2o1 | – | – | – | – | –
Cn1cnc2c1c(=O)n(Cc1ccc(F)cc1Cl)c(=O)n2C | – | – | – | – | –
CCN(Cc1ccccc1)S(=O)(=O)c1ccc(S(=O)(=O)N(Cc2cccc(OC)c2)CC2CCCO2)cc1 (configuration not stated) | – | 55 | – | – | –
NC(=O)c1oc2ccccc2c1NC(=O)c1ccco1 | – | – | 3.7 | · | –
